About 100 (0.027%) of roughly 370,000 compounds were called active. A call without a number means that no potency is given here. Calls follow the shape of the dose curve; as a rule, active = well fitted inhibition curve with a large enough effect in the polarisation, with a control signal flat; inconclusive = small, poorly fitted or top-dose-only effect, or effect the other way, or a change in a side signal; inactive = no such curve, though single readings can be large or run the other way; the % refers to the polarisation. For the sample, actives were picked, then their nearest neighbours and some compounds at random.
Potency is read from the fitted curve at half-maximal effect.

Chain of Transcriptional regulator ERG (Homo sapiens) (P11308 whole entry, looked up, the tested form may be a part): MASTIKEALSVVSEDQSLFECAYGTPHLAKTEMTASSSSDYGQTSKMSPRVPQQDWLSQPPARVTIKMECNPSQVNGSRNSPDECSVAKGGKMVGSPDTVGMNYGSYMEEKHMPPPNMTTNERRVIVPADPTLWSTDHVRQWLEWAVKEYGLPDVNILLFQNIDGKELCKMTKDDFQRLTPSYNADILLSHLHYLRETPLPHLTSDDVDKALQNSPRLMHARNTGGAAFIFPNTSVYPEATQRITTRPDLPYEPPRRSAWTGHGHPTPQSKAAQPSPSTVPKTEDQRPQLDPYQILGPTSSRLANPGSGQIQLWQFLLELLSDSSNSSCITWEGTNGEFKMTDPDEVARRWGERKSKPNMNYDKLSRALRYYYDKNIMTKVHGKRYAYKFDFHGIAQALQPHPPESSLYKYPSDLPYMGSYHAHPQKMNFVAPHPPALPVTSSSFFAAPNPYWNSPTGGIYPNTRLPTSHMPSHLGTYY

This test concerns the target Transcriptional regulator ERG (Homo sapiens) (UniProt P11308). The experiment in a line: qHTS for Small Molecule Inhibitors of the ERG Ets/DNA interaction. The conditions noted are these: fluorescence polarization, His-ERG Ets domain / labelled DNA; series mostly up to 76.9 µM. An excerpt:
The Ets family of proteins is a family of ~30 conserved transcription factors defined by the presence of an ~85 amino acid domain referred to as the Ets domain, which mediates sequence-specific DNA binding to a core DNA element GGAA/T.The Ets family member ERG has been linked to several neoplasms. […] More extensive studies of the effects of over-expression of ERG in prostate cells have recently been carried out and have shown that over-expression of ERG results in increased invasion. […] We will carry out a high throughout screen to identify inhibitors of the interaction between ERG and DNA using a fluorescence polarization (FP) assay with a His-tagged ERG Ets domain and fluorescently-labeled DNA probes to develop small molecule inhibitors of this interaction as probes to test this hypothesis and lay the groundwork for the development of targeted therapies against ERG. NIH Molecular Libraries Probe Production Network [MLPCN] NIH Chemical Genomics Center [NCGC] Grant: NS066464 PI Name: John Bushweller, University of Virgina
1.5 ul of protein solution (1 uM ERG domain in 300mM KCl, 50mM Tris-HCl, 1mM EDTA, 1mM DTT, pH 7.5); 20 nl Control plate and compound library plate; 1.5 ul mixture of 5 nM Fluorescein-DNA and 100nM Texas-615-DNA solution in same buffer as above solution; measure fluorescence polarization sequentially for fluorescein (Excitation = 480 nm, Emission = 535s, 535p nm) and Texas red (Excitation = 555 nm, Emission = 632s, 632p nm).
In general terms: qHTS replaces the single test concentration by a dilution series.
In the case of `Cc1ccccc1OCCSc1nc2ccc(NC(=O)c3ccco3)cc2s1`, the Potency result was “inactive”.

`CCOc1ccc(OCC)c(NC(=O)CN(c2ccc(C)cc2)S(=O)(=O)c2c(C)n[nH]c2C)c1`: the Potency result is “inactive”.

Regarding `COc1ccc(NC(C)=O)cc1NC(=O)CN1CCN(c2ccc(F)cc2)CC1`, the Potency entry is “inactive”.

For the molecule `COc1ccc(-c2nc(CN3CCC(C(=O)NCCN(CC(C)C)CC(C)C)CC3)c(C)o2)cc1OC`, the Potency result is “inactive”.

`Cc1nn(CC(=O)O)c(=O)c2cc3cc(F)ccc3n12`: the Potency result is “inactive”.

For `CC(=O)c1c(C)n(S(=O)(=O)c2ccc(Cl)cc2)c2ccc(NS(=O)(=O)c3ccc(Cl)cc3)cc12`, the Potency result is “inactive”.

For the molecule `O=C(CC1N=C2c3ccccc3N=C(SCc3ccc(F)cc3)N2C1=O)NCc1cccs1` (stereo unspecified), the Potency result is “inactive”.

Regarding `COc1cccc(Cn2c(SCc3ccc(C(=O)N4CCCCC4)cc3)nc3ccncc32)c1`, the Potency result is “inactive”.

On to `Cc1cc(C)cc(OCC(=O)Nc2nc(-c3ccc(F)cc3)ns2)c1`, for which the Potency entry is “inactive”.

Turning to `Cc1cccc(C(=O)Nc2ccc(-c3nc4ncccc4o3)cc2C)c1`, the Potency result is “inactive”.

For `O=C(NCc1ccccc1Cl)C1=Cc2cc(Br)ccc2OC1`, the Potency entry is “inactive”.

With `COc1cc(NC(=O)Cn2c(=O)n(Cc3ccco3)c(=O)c3oc4ccccc4c32)cc(OC)c1`, the Potency entry is “inactive”.

Consider `CCc1ccccc1N(C)C(=O)C1CCCN(c2ncnc3onc(-c4ccc(F)cc4)c23)C1` (stereo unspecified), for which the Potency result was “inactive”.

In the case of `CC(=O)Nc1ccc(NC(=O)CSc2nnc3c4cc(Br)ccc4n(C)c3n2)cc1`, the Potency result is “inactive”.

As for `COc1cccc(Cn2c(CNS(=O)(=O)c3ccc(Cl)s3)nc3cccnc32)c1`, the Potency entry was “inactive”.

For the molecule `CSc1nc(Nc2ccc(F)cc2)cc(-c2ccccc2)n1`, the Potency result was “inactive”.

With `Cc1ccc(C)c(Nc2nnc(-c3ccc(C)c(S(=O)(=O)N4CCCCC4)c3)c3ccccc23)c1`, the Potency result is “inactive”.

Take `Cc1ccccc1-c1nc(CS(=O)(=O)CC(=O)Nc2cc(Cl)cc(Cl)c2)c(C)o1`: the Potency result is “inactive”.

Take `Cc1cc(C)cc(OCC(=O)Nc2cc(NC(=O)COc3cc(C)cc(C)c3)cc(C(=O)O)c2)c1`: the Potency entry is “inactive”.

`CCOC(=O)c1ccc(NC(=O)C2CC(=O)N(c3ccc(C(C)C)cc3)C2)cc1` (stereo unspecified): the Potency entry was “inactive”.

As for `Cc1ccc(Cn2c(CNC(=O)Cc3cccc(C)c3)nc3cccnc32)cc1`, the Potency result was “inactive”.

As for `CCc1ccc(CNC(=O)c2ccc(CS(=O)c3ccc(Br)cc3)o2)cc1` (stereo unspecified), the Potency result is “inactive”.

In the case of `Fc1cccc(-n2ncc3c2ncn2nc(-c4ccccc4Cl)nc32)c1`, the Potency result was “inactive”.

Regarding `Cc1nc(SCC(=O)Nc2ccc(C(=O)O)cc2)n[nH]1`, the Potency result was “inactive”.

As to `Cc1cccc(NC(c2cccc(F)c2)c2ccc3ccc(C)nc3c2O)n1` (stereo unspecified), the Potency entry is “inactive”.

With `Cc1cc(N2CCCC2)ccc1NC(=O)COc1ccc(Cl)cc1`, the Potency entry is “inactive”.

As to `CC(C)Cn1c(=O)c2ccccc2n2c(CCC(=O)N3CCN(c4cccc(Cl)c4)CC3)nnc12`, the Potency entry is “inactive”.

For the molecule `COCCn1c(C)cc(C(=O)COC(=O)CNC(=O)c2ccco2)c1C`, the Potency is 7.94 µM (active).

In the case of `COc1ncnc2c1N=C1CC(C)(C)CC(N)=C1S2`, the Potency was 35.5 µM (active).

Take `CSc1ncc(Cl)c(C(=O)Nc2ccc(S(=O)(=O)N3CCCC(C)C3)cc2)n1` (stereo unspecified): the Potency entry was “inactive”.

Take `COc1ccccc1CNC(=O)c1ccccc1NC(=O)c1nsc2ccccc12`: the Potency result was “inactive”.

As for `CCCn1c2ccccc2c2cnn(CC(=O)N(C)c3ccccc3CC)c(=O)c21`, the Potency result was “inactive”.

On to `COc1ccc(C(=O)NCC(c2ccc(N(C)C)cc2)N2CCc3ccccc32)c(OC)c1` (stereo unspecified), for which the Potency entry was “inactive”.

As for `Cc1cccc(C(=O)Nc2ccc(S(=O)(=O)N3CCCCC3c3cccnc3)cc2)c1` (stereo unspecified), the Potency result was “inactive”.

With `Cc1nnc(NC(=O)CSc2nc3c([nH]c4ccccc43)c(=O)n2-c2cccc(Cl)c2)s1`, the Potency result was “inactive”.

Take `Cc1cc(C)cc(NC(=O)CSc2oc(-c3ccccc3)nc2S(=O)(=O)c2ccc(Cl)cc2)c1`: the Potency entry was “inactive”.

Consider `Cc1ccc(-c2cc(C(F)(F)F)c(C#N)c(SCC(=O)Nc3ccccc3)n2)cc1`, for which the Potency entry was “inactive”.

As to `CCc1cc2c(cc(C(=O)OC)n2Cc2nc(-c3ccc(C)cc3)oc2C)s1`, the Potency result was “inactive”.

Turning to `CCc1cccc(C)c1NS(=O)(=O)c1ccc(-c2cc(C)no2)s1`, the Potency entry was “inactive”.

`O=C(CSc1nc(=O)[nH]c2c1CCCC2)Nc1cc(C(F)(F)F)ccc1Cl`: the Potency entry was “inactive”.

`CCCN1C(=O)C(O)(CC(=O)c2ccc(CC)cc2)c2cc(Br)ccc21` (stereo unspecified): the Potency result was “inactive”.

For `COc1cc(NC(=O)CCn2nc(C)cc2C)cc(OC)c1OC`, the Potency result is “inactive”.

For the molecule `C/C(=N/NC(=O)CCc1ccccc1)c1ccco1`, the Potency was 28.2 µM (active).

For the molecule `CCCc1nn2c(=O)cc(COC(=O)c3ccc(NC(=O)COc4ccc(F)cc4)cc3)nc2s1`, the Potency entry was “inactive”.

For `COc1ccc(NC(=O)CSc2nccn2C2CCCC2)cc1OC`, the Potency entry is “inactive”.

Turning to `O=C(CSc1oc(-c2ccco2)nc1S(=O)(=O)c1ccccc1)c1ccc(Cl)cc1`, the Potency entry is “inactive”.

Regarding `Cc1cccc(N2CCN(C(=O)c3cnc(N4CCCC4)nc3C)CC2)c1C`, the Potency entry is “inactive”.

Regarding `COc1cccc(-c2nc(CS(=O)(=O)CC(=O)N3CCN(c4cc(C)ccc4C)CC3)c(C)o2)c1`, the Potency result is “inactive”.

With `CC(=O)Nc1ccc(NC(=O)CCCc2nc(-c3ccc(C(C)(C)C)cc3)no2)cc1`, the Potency entry is “inactive”.

As to `COc1ccc(OCC(=O)Nc2cccc(C(=O)OCc3cc(=O)n4nc(C)sc4n3)c2)cc1`, the Potency entry is “inactive”.

On to `CC(=O)Nc1ccc(NC(=O)c2cc3sccc3n2Cc2ccc(F)cc2)cc1`, for which the Potency entry was “inactive”.

As to `Cc1ccc(-c2cn3c(n2)sc2cc(C(=O)NCc4cccs4)ccc23)c(C)c1`, the Potency entry is “inactive”.

With `COc1ccccc1CN1CCC(CNC(=O)c2cnn(-c3ccccc3Cl)c2C2CCN(C(=O)OC(C)(C)C)CC2)CC1`, the Potency result was “inactive”.

On to `Cc1ccc(NC(=O)c2nc(S(=O)(=O)Cc3cccc(C)c3)ncc2Cl)cc1`, for which the Potency result is “inactive”.

On to `O=C(CSc1oc(-c2ccco2)nc1S(=O)(=O)c1ccc(Cl)cc1)c1ccccc1`, for which the Potency entry is “inactive”.

For `CCOc1ccc(NC(=O)c2c(NCc3cccc(OC)c3OC)sc3c2CCC3)cc1`, the Potency result was “inactive”.

(Values after PubChem BioAssay AID624246 (National Center for Advancing Translational Sciences (NCATS), 2012).)
